Source: PubChem (National Center for Advancing Translational Sciences (NCATS))
Sampled rows, rich in hits. Any-hit rate of the full collection: about 6.2%.
Luc counter: Counterscreen for Luciferase (Kinase-Glo TM) Inhibition; Luciferin 4-monooxygenase (Photuris pensylvanica), Q27757; Kinase-Glo luciferase, ATP luminescence, 8 min; Potency, µM (doses to about 38.3 µM), without a hit: top-dose activity change, negative = inhibition, hits mostly inhibitors; hit rate 0.28% among 200,000; note: nearly all actives have a fitted effect of over 60% in size
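Inhibition of Kinase-Glo luciferase light generation was assessed at 10 uM ATP in pH 7.2 imidazole buffer, with luminescence measured after eight minutes at ambient temperature.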
Gal4-VP16 FLuc: VP16 counterscreen qHTS for inhibitors of ROR gamma transcriptional activity | Drosophila S2 Gal4-VP16 UAS-luciferase, luminescence, 20 h | Potency, µM (titrated, usually from 53.6 µM), inactives show at the top dose activity, negative = inhibition, most hits filed as inhibitors | hit rate 3.5% among 310,000 | AID 2546, 2010;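 note: Gal4-VP16 expression switched on by copper sulfate through the metallothionein promoter; nearly all actives have a fitted effect of over 50% in size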
RORg inh: qHTS for inhibitors of ROR gamma transcriptional activity; Nuclear receptor ROR-gamma (Mus musculus), P51450; Drosophila S2 Gal4-RORgamma UAS-luciferase reporter, 20 h; Potency, µM (titrated, usually from 53.6 µM), for the others: top-dose activity change, negative = inhibition, most hits filed as inhibitors; hit rate 5.4% among 310,000; note: nearly all actives have a fitted effect of over 60% in size
Target sequence (P51450 whole entry, looked up, the tested form may be a part): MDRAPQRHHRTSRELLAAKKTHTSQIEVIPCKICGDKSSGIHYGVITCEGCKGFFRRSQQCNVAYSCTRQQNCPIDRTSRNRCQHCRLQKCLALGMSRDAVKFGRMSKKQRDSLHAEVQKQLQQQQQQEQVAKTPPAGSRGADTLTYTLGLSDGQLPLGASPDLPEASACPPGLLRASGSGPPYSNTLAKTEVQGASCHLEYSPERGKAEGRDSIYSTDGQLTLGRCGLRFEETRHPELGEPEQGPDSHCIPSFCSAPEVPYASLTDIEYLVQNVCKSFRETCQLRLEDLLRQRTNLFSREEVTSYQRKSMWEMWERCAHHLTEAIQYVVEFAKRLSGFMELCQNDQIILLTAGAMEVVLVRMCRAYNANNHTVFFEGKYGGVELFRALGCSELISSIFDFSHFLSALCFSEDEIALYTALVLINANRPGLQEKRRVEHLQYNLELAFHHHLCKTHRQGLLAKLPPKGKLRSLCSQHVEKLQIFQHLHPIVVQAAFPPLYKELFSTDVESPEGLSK
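Drosophila Schneider cells stably carrying a metallothionein-driven Gal4 DBD–ROR gamma fusion and a UAS-Photinus luciferase reporter were exposed to compound for 1 hr, then induced with copper sulfate (700 uM final) for 20 hr at ambient temperature before luminescence reading.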
* = called active by the depositor; u = inconclusive; x = no result given; [ ] = remark or other dose. Calls come from the whole dose curve; as a rule, active = well fitted curve in the direction sought with a large enough effect; inconclusive = small, poorly fitted or top-dose-only effect, or another doubt; inactive = no such curve, though single readings can be large; an effect the other way counts as inactive or inconclusive. % is set by controls: 0 for no effect and ±100 for the full control effect; potency is the fitted concentration of half-maximal effect.

SMILES | Luc counter | Gal4-VP16 FLuc | RORg inh
CC(C)Cn1c2c(c(=O)[nH]c1=O)C(C(F)(F)F)(C(F)(F)F)N=C(CCC1CCCCC1)N2 | 0.8% | 11.2µM* | u
COc1ccc(CCN2C(=O)NC(NS(=O)(=O)c3ccc(Cl)cc3)(C(F)(F)F)C2=O)cc1OC (stereo not given) | 5.8% | -6.8% | 11.7%
CC(C)C(=O)Nc1ccc(NC(=S)NC(=O)c2ccccc2F)cc1 | x | 2.3% | 12.8%
COc1cc(/C=C/C(=O)N2CCCN(C(=O)/C=C/c3cc(OC)c(OC)c(OC)c3)CC2)cc(OC)c1OC | 1.6% | 25.0% | -6.6%
CCc1ccc2c(c1)[C@H]1OCC[C@H]1[C@@H](c1cccs1)N2 | 8.8% | -2.4% | u
Cc1ccccc1NCC(=O)N/N=C/c1ccc([N+](=O)[O-])cc1 | 1.8% | -23.5% | 5.1%
Oc1ccccc1N=Cc1c(O)ccc2oc3c(c12)CCCC3 | x | 10µM* | 3.16µM*
Cc1ccc(S(=O)(=O)Nc2ccc3oc(=O)sc3c2)c(C)c1 | 22.0% | 3.9%[0.365 µM] | u
CCOC(=O)c1cccc(N)c1 | x | -5.2% | 10.2%[10 µM]
CCOC(=O)c1c(C)n(C)c2ccc(OCC(O)CNC(CC)CO)cc12 (stereo not given) | -5.8% | -2.3% | -13.4%
CCN(CC)C(=O)C12CC3CC(CC(Br)(C3)C1)C2 | x | 2.3% | 1.5%
O=C(N/N=C/c1ccccn1)c1ccc([N+](=O)[O-])cc1Cl | x | u | 11.2µM*
CC(C)C(=O)Nc1nnc(-c2ccccc2)o1 | 4.5% | u | u
Cc1cc(S(=O)(=O)N2CCCOC2CNC(=O)C(=O)NCCc2ccco2)ccc1F (stereo not given) | x | -1.9% | 30.2%
COc1ccccc1N1CCN(C(=O)c2ccc3c(=O)n(Cc4ccco4)c(=S)[nH]c3c2)CC1 | 3.3% | u | 6.31µM*
O=C(COC(=O)c1cc(NS(=O)(=O)c2cccs2)ccc1O)Nc1cc(Cl)ccc1Cl | -0.2% | 12.6µM* | u
Cc1nc2ccc(-c3nc4cc(N)ccc4o3)cc2[nH]1 | -11.6% | u | 15.8µM*
COCCN(CCOC)C(=O)c1ccc(Cc2nc3ccccc3[nH]2)cc1 | 1.7% | x | x
CCOC(=O)c1c(NC(=O)CCc2ccc(CC)o2)sc(C)c1C | -0.5% | -22.9% | -10.2%
O=C(Cc1ccc(Cl)cc1Cl)Nc1ccncc1Cl | x | 5.62µM* | -35.5%
O/N=C(\c1ccc(Cl)cc1Cl)c1ncc(C(F)(F)F)cc1Cl | 5.6% | 25.1µM* | 11.2µM*
COCCn1c(=NC(=O)CSC(C)=O)sc2cc(OC)ccc21 | -5.2% | -4.3% | -19.4%
C#CCn1cc(/C=N/NC(=O)COc2cccc3cccnc23)c2ccccc21 | -4.4% | -13.0% | 12.3%
O=[N+]([O-])c1ccc(N/N=C/c2cn(Cc3ccc(F)cc3)c3ccccc23)nc1 | -1.0% | 6.31µM* | u
O=C(N/N=C/c1ccco1)c1ccc(NC(=O)c2ccc(Cl)cc2)cc1 | x | 4.5% | 2.6%
SMILES | Luc counter | Gal4-VP16 FLuc | RORg inh
Cc1noc(C)c1COC(=O)CCCc1nc2ccccc2s1 | 0.1% | 7.94µM* | u
CCSC1=N/C(=C\C=C2/Oc3ccccc3N2CC)C(=O)S1 | x | -0.9% | 16.7%
CN(C)c1ccc(-c2nnc(-c3ccc(S(=O)(=O)C(F)F)cc3)o2)cc1 | -5.9% | -0.5% | 4.7%
Cc1ccc(/C=C/C(=O)NCc2cccs2)c(C)c1 | 5.1% | -18.3% | -32.0%
CN1C(=O)Cc2cc(S(=O)(=O)N3CCOCC3)ccc21 | -6.0% | -15.3% | -4.2%
O=[N+]([O-])c1cc(CN2CCN(c3ccccc3)CC2)c(O)c2ncccc12 | -0.3% | -86.8% | 0.112µM*
CSCC[C@H](NC(=O)[C@H](CC(C)C)N1CCC(NC(=O)[C@@H](NC(=O)[C@H](Cc2ccccc2)NC(=O)[C@H](CO)NC(=O)[C@H](CC(=O)O)NC(=O)[C@@H](N)CCCCN)C(C)C)C1=O)C(N)=O (stereo not given in full) | x | 5.5% | -1.8%
NC(=O)SCC(=O)Nc1cccc(Cl)c1 | -0.4% | u | 10µM*
CNC(=S)NCCc1c[nH]c2ccc(OC)cc12 | -0.6% | -3.2%[10 µM] | -4.2%
Cc1ccc2nc(C3CCCN3Cc3nc(CCC(C)C)no3)[nH]c2c1 (stereo not given) | x | 20µM* | 7.08µM*
CCc1ccccc1N1CC(C(=O)Nc2cc(C)on2)CC1=O (stereo not given) | x | -18.7% | 1.1%
O=C(O)Cc1ccc(S(=O)(=O)Nc2ccccc2C(=O)O)cc1 | x | 8.4% | -4.0%
c1ccc(Cn2c(NCc3ccccn3)nc3ccccc32)cc1 | 1.9% | -6.4% | 10µM*
COc1ccc(OC)c(NC(=O)C23CC4CC(C2)CC(n2cnc(Br)n2)(C4)C3)c1 | -0.7% | 1.8% | -5.1%
CCOc1ccc(-n2c(-c3ccccc3)c[n+]3c2CCC3)cc1 | -1.7% | 8.91µM* | u
COc1cc(C2c3[nH]c4ccccc4c3CC3C(=O)N4C(Cc5c([nH]c6ccccc56)C4c4cc(OC)c(OC)c(OC)c4)C(=O)N32)cc(OC)c1OC (stereo not given) | x | u | -29.5%[10 µM]
O=[N+]([O-])c1cccc(I)c1 | x | -18.7% | 8.0%
O=C(Cc1cccs1)Nc1nnc(SCc2ccc(C(F)(F)F)cc2)s1 | 3.7% | -13.1% | 10µM*
c1ccc(-c2oc3ncnc(NCCCn4ccnc4)c3c2-c2ccccc2)cc1 | -6.2% | u | 22.4µM*
Cc1ccc(NC(=O)CCNC(=O)c2ccc(Cl)cc2)cc1C | x | -9.2% | 17.1%
CCC(=O)Nc1ccc(Oc2ccc(NC(=O)CC)c(NC(=O)CC)c2)cc1 | 0.0% | 2.5% | 2.7%
COc1ccccc1-c1nc2ccccc2nc1-c1ccccc1 | -1.9% | 7.8% | 3.1%
N/C(=N\OC(=O)c1ccccc1[N+](=O)[O-])c1ccccn1 | -4.5% | 7.0% | 23.2%
Cc1cc2cc(CNC(=S)Nc3ccc(OC(F)(F)F)cc3)ccc2[nH]1 | -1.8% | u | 17.8µM*
C(=N\Nc1cc(N2CCCCC2)ncn1)/c1ccco1 | x | u | -39.5%
SMILES | Luc counter | Gal4-VP16 FLuc | RORg inh
COc1cccc(NC(=S)NNC(=O)CCn2cc([N+](=O)[O-])cn2)c1 | -4.5% | -6.0% | u
O=P(c1ccccc1)(c1ccccc1)C(c1ccco1)N1CCOCC1 (stereo not given) | -3.4% | 4.8% | 2.24µM*
CC(=O)c1c(C)[nH]c(C(=O)Nc2ccc(F)c(F)c2F)c1C | x | 23.9% | 10.1%
CC1(C)Cc2c(c(N3CCOCC3)nc3sc4c(NN)ncnc4c23)CS1 | 19.3% | 7.08µM* | 7.94µM*
NC(=O)c1cccc(N=Cc2cc(Cl)cc(Cl)c2O)c1 | -2.5% | 7.6%[10 µM] | 3.6%
O=C(Nc1ccc(NC(=O)C2CC2)cn1)c1ccccc1 | x | 0.1µM* | 12.6µM*
CCNC(=O)NCc1c(C)c(C)n(Cc2ccccc2)c1-n1cccc1 | -0.1% | 10.6% | 37.3%
Cc1[nH]n(-c2ccc([N+](=O)[O-])cc2)c(=O)c1C=NCCc1ccc(S(N)(=O)=O)cc1 | -8.7% | -1.7% | -17.8%
Cc1ccc(OCc2ccc(C(=O)Nc3ccc(C(N)=O)cc3)o2)c([N+](=O)[O-])c1 | -6.2% | 3.7% | 3.1%
Cn1cccc1CNC(=S)Nc1cc(F)cc(F)c1 | 1.0% | -13.3% | 3.0%
Cc1ccc(CSc2nc3c(c(N(C)C)n2)CCCC3)cc1 | 1.5% | -5.6%[0.365 µM] | u
CC(C)Nc1cc(C(F)(F)F)nc(-c2ccccn2)n1 | -0.7% | 6.31µM* | 1µM*
